GALK inh: GALK (human) enzyme inhibition. P51570. Potency, µM (highest dose often 57.5 µM), hits mostly inhibitors. 44,000 tested, under 10 active. recombinant GALK, Kinase-Glo ATP luminescence, 1 h
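5 nM GALK; 35 uM ATP; 100 uM D-galactose; 20 mM HEPES pH 8.0, 5 mM MgCl2, 60 mM NaCl, 1 mM DTT, 0.01% BSA; 1 h RT; Kinase-Glo Plus luminescence.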
TSG101-PTAP inh: blocks PTAP binding to human TSG101, validation | 44,000 tested, under 10 active | Fluorescence polarization, FITC-PTAP peptide/Tsg101, 20 min | Potency, µM (doses to about 115 µM), most hits filed as inhibitors | AID 1347069 | Q99816
Target sequence (Q99816 whole entry, looked up): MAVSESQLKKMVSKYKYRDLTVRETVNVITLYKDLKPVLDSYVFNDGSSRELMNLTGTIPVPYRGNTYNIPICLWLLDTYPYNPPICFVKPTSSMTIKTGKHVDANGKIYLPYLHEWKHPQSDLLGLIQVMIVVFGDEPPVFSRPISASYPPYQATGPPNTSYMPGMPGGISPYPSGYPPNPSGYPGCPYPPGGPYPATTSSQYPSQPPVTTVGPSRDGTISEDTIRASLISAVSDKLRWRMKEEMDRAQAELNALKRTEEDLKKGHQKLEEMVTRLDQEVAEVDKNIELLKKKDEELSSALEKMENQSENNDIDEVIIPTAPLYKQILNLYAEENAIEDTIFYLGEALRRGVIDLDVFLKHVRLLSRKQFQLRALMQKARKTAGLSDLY
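Fluorescence polarization binding of Tsg101 binding domain (10 uM final) to FITC-labeled PTAP-motif peptide (50 nM final) in HEPES pH 7.5/NaCl/Tween 20/EDTA/TCEP buffer; 20 min at r.t. Actives by curve class, <25 µM, efficacy <60% inhibition.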
mTORC1 inh: mTORC1 pathway inhibition measured by phospho-rpS6. Potency, µM (top dose mostly 38.3 µM), hits mostly inhibitors. 44,000 compounds, 0.78% hits. Tsc2-/- p53-/- MEF, phospho-rpS6 immunofluorescence/PI, 24 h; also: nearly all actives have a fitted effect of over 50% in size
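Plate MEFs (Tsc2-/-, p53-/-, empty vector) in DMEM/10% FBS; after 24 h add compound, incubate 24 h at 37 degree Celsius; fix in PFA/TX-100, block, stain phospho-rpS6 and 10 uM PI; scan at 488 nm; report % positive cells.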
PMP22 txn prim: modulators of PMP22 gene transcription in S16 Schwann cells; S16 Pmp22-F2sN Schwann cells, FLuc/NLuc coincidence luminescence, 24 h; Potency, µM (doses to about 57.5 µM), hits mostly inhibitors; 43,000 compounds, 2% hits; active = clear falling dose curves in both reporters; inconclusive = both reporters move, but less clearly or upward; inactive = either reporter flat; the % is the NLuc reporter signal
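Transcriptional readout in edited S16(c9) cells: two luciferases reported from the Pmp22 locus, measured in turn after 24 h compound incubation.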
S16 viability: cytotoxicity in S16 Pmp22-F2sN Schwann cells | S16 Pmp22-F2sN Schwann cells (luciferase reporters placed in the Pmp22 gene) viability, CellTiter-Glo, 24 h | Potency, µM (highest dose often 57.5 µM), hits mostly cytotoxic | 43,000 compounds, 0.48% hits; also: nearly all actives have a fitted effect of over 65% in size
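Luminescence from CellTiter-Glo, read by CCD camera after a 15 min room-temperature incubation, served as the viability signal. Reporter Schwann cells (S16 Pmp22-F2sN) had been treated with pin-transferred compounds for 24 h at 37C.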
Numbers stand for hits; – = inactive; ? = inconclusive; · = not tested or not shown. Rows were chosen to be rich in hits. Some 2.8% of all compounds tested hit in one or more screens of this group. Unless noted, calls follow the shape of the dose curve; as a rule, active = well fitted curve in the direction sought with a large enough effect; inconclusive = small, poorly fitted or top-dose-only effect, or another doubt; inactive = no such curve, though single readings can be large; an effect the other way counts as inactive or inconclusive.

SMILES | GALK inh | TSG101-PTAP inh | mTORC1 inh | PMP22 txn prim | S16 viability
CCOc1c(Br)cc(C2CC(=O)Nc3cc4c(cc32)OCO4)cc1OC (configuration not stated) | – | – | 14.7µM | ? | ?
CCOC(=O)C1CCCN(c2c(C(=O)c3ccccc3)cnc3ccc(F)cc23)C1 (configuration not stated) | – | – | – | – | –
CCCN1C(=O)c2[nH]nc(-c3ccc(F)cc3)c2C1c1ccc(O)c(OCC)c1 (configuration not stated) | – | – | – | – | –
CCOC(=O)c1ccc(Nc2nc3nonc3nc2Nc2cccc(C)c2C)cc1 | – | – | – | 10.6µM | ?
O=C(NCCc1ccccc1)c1ccc(Nc2nc3ccccc3n3nnnc23)cc1 | – | – | – | ? | 28µM
COc1ccccc1NC(=O)C1=C(C)Nc2c(C(=O)Nc3ccc(F)cc3)cnn2C1c1cccc([N+](=O)[O-])c1 (configuration not stated) | – | – | – | – | –
COc1cc(CNc2ccc3[nH]c(=O)[nH]c3c2)cc(Br)c1OCc1ccc(F)cc1 | – | – | – | 1.9µM | ?
CCCN(CCC)S(=O)(=O)c1ccc(C(=O)Nc2cccc(-c3nc4ccccc4[nH]3)c2)cc1 | – | – | – | 18.9µM | ?
O=C(Nc1ccc2nc(SCCOc3ccccc3Cl)sc2c1)c1cccs1 | – | – | – | ? | –
CC(C)Oc1ccc(CNC(=O)C2CCN(c3nc4ccccc4nc3C(F)(F)F)CC2)cc1 | – | – | – | ? | 7.9µM
COc1cccc(CNC(=O)CN2C(=O)COc3ccc(S(=O)(=O)Nc4ccccc4)cc32)c1 | – | – | – | – | –
COc1cc(Cl)c(C)cc1Nc1nc2ccccc2n2cnnc12 | – | – | – | – | –
Cc1cccc(N2CCN(C(=O)c3cn(C4CCCCC4)c(=O)c4c3c3ccccc3n4C)CC2)c1C | – | – | – | ? | –
Cc1ccc(C)c(CN2CCC(CNC(=O)Nc3ccc(Br)cc3F)CC2)c1 | – | – | ? | ? | 28.2µM
Cc1ccc(C)c(N2CCN(C(=O)C(C)n3nc(C)c4sc5ccccc5c4c3=O)CC2)c1 (configuration not stated) | – | – | – | – | –
Cc1ccc(C)c(N2CCN(C(=O)c3ccc4c(c3)N(Cc3ccc(F)cc3)C(=O)c3ccccc3S4=O)CC2)c1 (configuration not stated) | – | – | – | – | –
CC(=O)Nc1ccc2nc(-c3cc(C)ccc3C)[nH]c2c1 | – | – | – | – | ?
COCc1oc2ccc(NS(=O)(=O)c3ccc(C)cc3)cc2c1C(=O)OC | – | – | ? | 7.13µM | –
CCOc1cc(CNCCSc2nnnn2C)cc(Cl)c1OCc1ccc(Cl)cc1 | – | – | 16µM | ? | –
Cc1cc(C)cc(NC(=O)CSc2nc3c(c(=O)[nH]2)CN(Cc2ccc(F)cc2)CC3)c1 | ? | – | – | – | –
Cc1nn(C)c2c1c(C(F)(F)F)cc(=O)n2CC(=O)NC(C)(C)C | – | – | – | – | –
Cc1ccc(NC(=O)Cn2cc(S(=O)(=O)N3CCN(c4ccccc4F)CC3)c3ccccc3c2=O)cc1F | – | – | – | – | –
CCCCc1c(C)nc2c(-c3ccc(Cl)cc3)c(C)[nH]n2c1=O | – | – | – | 11µM | 5µM
O=C(NC1CCCCCC1)c1ccc2c(c1)sc1nc(-c3ccccc3)cn12 | – | – | – | – | –
O=S(=O)(c1ccccc1)n1nc(-c2ccccc2)nc1NCc1ccc(Cl)cc1 | – | – | – | – | –
SMILES | GALK inh | TSG101-PTAP inh | mTORC1 inh | PMP22 txn prim | S16 viability
Cc1nn(C(C)C(=O)NC2CCC(C)CC2)c(=O)c2c1sc1ccccc12 (configuration not stated) | – | – | 2.1µM | ? | –
O=C(NCCc1nc2ccccc2n1Cc1ccc(Cl)cc1Cl)c1ccco1 | – | – | 21µM | ? | –
CCOC(=O)c1ccc(NC(=O)C(Cc2ccccc2)NS(=O)(=O)c2ccc(Br)s2)cc1 (configuration not stated) | – | – | – | – | –
CC(C)Oc1cccc(C2CC(=O)Nc3cc4c(cc32)OCO4)c1 (configuration not stated) | – | – | 6.56µM | 4.28µM | ?
CCN(C(=O)C1CCN(S(=O)(=O)c2cc(Br)cc3c2N(C(C)=O)CC3)CC1)c1cccc(C)c1 | – | – | – | 8.9µM | ?
OCCCn1c(-c2ccc(F)cc2)csc1=Nc1ccc(F)cc1 | – | – | – | ? | ?
COc1ccc(-c2noc(CSc3nnc(-c4ccncc4)n3-c3ccc(OC)cc3)n2)cc1 | – | – | – | 2.4µM | ?
CC1CCCN(CCCNC(=O)c2cc3c(Cl)nc4ccccc4c3s2)C1 (configuration not stated) | – | – | 18.5µM | ? | ?
O=S(=O)(c1ccc(-c2csc(=Nc3ccc(F)cc3)n2CCCCCCO)cc1)N1CCCC1 | – | – | ? | 8.8µM | 18µM
CN(Cc1ccccc1)C(=O)CSc1c2c(nc3ccc(Cl)cc13)CCCC2 | – | – | 13.1µM | ? | ?
CC(=O)N1CCc2c(sc3c2c(=O)n(-c2ccccc2C)c(=O)n3CC(=O)c2ccccc2)C1 | – | – | – | – | –
CCCN(CCC)C(=O)CSc1c2c(nc3ccc(Cl)cc13)CCCC2 | – | – | – | ? | –
CC(=O)c1ccc(N2C(=O)N(Cc3ccccc3C#N)c3ccccc3S2(=O)=O)cc1 | – | – | – | ? | –
CCC(=O)Nc1ccccc1-c1nc2ccccc2n(C(C)C(=O)Nc2ccc(OC)cc2)c1=O (configuration not stated) | – | – | – | – | –
Cc1nn(CC(=O)NC2CCC(C)CC2)c(=O)c2c1sc1ccccc12 (configuration not stated) | – | – | – | ? | –
Cc1cccc(N2CCN(C(=O)c3ccc4c(c3)N(Cc3ccccc3F)C(=O)c3ccccc3S4=O)CC2C)c1 (configuration not stated) | – | – | – | 9µM | –
COc1ccc(N2CCN(C(=O)Cn3cnc4sc(C)c(S(=O)(=O)N5CCC(C)CC5)c4c3=O)CC2)cc1 | – | – | – | – | –
Cc1[nH]n2c(=O)cc(-c3ccc(Cl)cc3)nc2c1-c1ccccc1 | – | – | ? | 8.5µM | 10µM
CCOc1ccccc1NC(=O)c1c(NC(=O)COc2ccc(Cl)cc2)sc2c1CCCCC2 | – | – | – | – | –
CCCCCNC(=O)c1c[nH]c2ccc(S(=O)(=O)N3CCC(C)CC3)cc2c1=O | – | – | ? | ? | –
COc1cc(NC(=O)CSc2nc(-c3ccc(C(C)C)cc3)no2)cc(OC)c1 | – | – | – | 9.1µM | –
Cc1ccc(CN(Cc2cccn2-c2nnc(N3CCCC3=O)s2)C(=O)Nc2cc(C)cc(C)c2)cc1 | – | – | – | ? | –
CCN(C(=O)Cn1c(=O)n(Cc2ccc3c(c2)OCO3)c(=O)c2ccc(C(=O)NC3CCCCC3)cc21)c1cccc(C)c1 | – | – | – | – | –
CCc1cccc(NS(=O)(=O)c2ccc3c(c2)CC(C)N3C(=O)C2CC2)c1 (configuration not stated) | – | – | – | ? | ?
Cc1cccc(N2CCN(c3ncnc4c3nc3n4CCCCC3)CC2C)c1 (configuration not stated) | – | – | 9.3µM | 4.4µM | 8.9µM

Assay outcomes as filed in PubChem.
